The full data set covers some 8,800 targets. This sample favours those with a hit. About 0.5% of all pairs of compound and target were hits. Unmarked numbers belong to inactive results.

Holding throughout (assay): log2 fold change, soluble protein after heating vs DMSO (PISA); higher = thermal stabilisation; K562 lysate, 10 uM; active = over 0.2 and 3.5 SD of the protein, either way, in both replicates (recomputed)
Compound in one test: C#Cc1cccc(Nc2ncnc3cc(OCCOC)c(OCCOC)cc23)c1 [erlotinib]
The essentials: (§1)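 Thermal stability, expressed as log-two fold change relative to solvent controls, is given from duplicates. Crude K562 extract in PBS pH 7.4 with 1 mM MgCl2, at 1 mg/mL protein, was treated with 10 μM compound for 30 min and heated in aliquots for 3 min across 48°C-58°C. After pooling, adjustment to 0.5% NP-40 at 4°C and centrifugation at 21,000xg for 90 min, supernatant protein was measured by TMTpro 16plex LC-MS/MS with channel sums equalised.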

Compound in test [1]: C/C(=N\NC(=O)C1=CC(=CC=C1)S(=O)(=O)N2CCOCC2)/C3=C(C=CC(=C3)Cl)O
An outline of the steps:
as §1

Compound in test [2]: C1=CC(=CC=C1C2=NC3=C(N2)C=C(C=C3)C(=O)N)OC4=CC=C(C=C4)Cl
An outline of the steps:
as §1

Compound in test [3]: C1=CC2=C(C=CC(=C2)/C=C\3/C(=O)NC(=NCC4=CC=CS4)S3)N=C1
An outline of the steps:
as §1

Compound in test [4]: C1=CC=C(C=C1)C2=NC(=C(N2)C3=CC=NC=C3)C4=CC(=C(C=C4)Cl)O
An outline of the steps:
as §1

Compound in test [5]: C1=CC=C2C(=C1)C3=NNC4=CC=CC(=C43)C2=O
The essentials: as §1

Compound in test [6]: C1CCN(C1)C(=O)NC2=CC=CC(=C2)NC3=NC=C(C(=N3)NCCC4=CN=CN4)Br
The essentials:
as §1

Compound in test [7]: C1CN(CCC1(CC2=CC=C(C=C2)Cl)N)C3=NC=NC4=C3C=CN4
An outline of the steps: as §1

Compound in another test: C1COCCN1CCN2C3=CC=CC=C3N=C2NC(=O)C4=CC(=CC=C4)[N+](=O)[O-] [IRAK-1-4 Inhibitor I]
An outline of the steps: as §1

Compound in the next test: C=CC(=O)N1CCC[C@@H](n2nc(-c3ccc(Oc4ccccc4)cc3)c3c(N)ncnc32)C1 [ibrutinib]
An outline of the steps: as §1

Compound in another test: CC(C)(C)Cn1c(N)nc2ccc(-c3[nH]c(C(C)(C)C)nc3-c3ccc(F)cc3)nc21 [ralimetinib]
An outline of the steps:
as §1

Compound in test [8]: CC(C)(O)CC(=O)NCCn1ccc2ncnc(Nc3ccc(Oc4cccc(C(F)(F)F)c4)c(Cl)c3)c21
An outline of the steps:
as §1

Compound in test [9]: CC(C)C1=C2N=C(C=C(N2N=C1)NCC3=CC=CC=C3)NCCCCCCN
The essentials:
as §1

Compound in test [10]: CC1=C(C(CC(=O)N1)C2=CC=C(C=C2)C(F)(F)F)C(=O)NC3=C(C=C4C(=C3)C=NN4)F
An outline of the steps:
as §1

Compound in test [11]: CC1=C(C2=C(C=C1)C(=O)C3=CC=CC=C3N2CCCN)C
An outline of the steps:
as §1

Compound in test [12]: CC1=C(C=C(C=C1)NC(=O)C2=CC(=CC=C2)C(C)(C)C#N)NC3=CC4=C(C=C3)N=CN(C4=O)C
The essentials:
as §1

Compound in test [13]: CC1=C(C=C(C=C1)NC(=O)C2=CC(=CC=C2)N(C)C)NC(=O)C3=CC=C(C=C3)O
The essentials: as §1

Compound in test [14]: C1=CC2=NC=CN=C2C=C1/C=C/3\C(=O)NC(=O)S3
The essentials: as §1

Compound in test [15]: CC(=O)c1cnc2ccc(-c3cc(Cl)c(O)c(Cl)c3)nc2c1N[C@H]1CC[C@H](CN(C)C)CC1
An outline of the steps: as §1

Compound in test [16]: CC1=CC=C(C=C1)SC2=C3C=C(SC3=CN=C2)C(=O)N
An outline of the steps: as §1

Chain of UniProt P45877 (P45877 whole entry, looked up): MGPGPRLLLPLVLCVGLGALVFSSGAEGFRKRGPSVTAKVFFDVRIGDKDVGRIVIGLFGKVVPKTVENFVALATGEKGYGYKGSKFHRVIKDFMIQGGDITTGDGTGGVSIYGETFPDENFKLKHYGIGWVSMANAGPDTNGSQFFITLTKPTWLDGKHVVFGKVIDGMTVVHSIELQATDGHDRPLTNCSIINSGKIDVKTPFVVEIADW
Chain of UniProt P60673 (P60673 whole entry, looked up): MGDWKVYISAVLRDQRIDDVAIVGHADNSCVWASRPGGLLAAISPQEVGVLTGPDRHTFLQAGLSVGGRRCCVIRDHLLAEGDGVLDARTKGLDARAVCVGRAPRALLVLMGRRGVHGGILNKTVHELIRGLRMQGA
Chain of UniProt Q05397 (Q05397 whole entry, looked up): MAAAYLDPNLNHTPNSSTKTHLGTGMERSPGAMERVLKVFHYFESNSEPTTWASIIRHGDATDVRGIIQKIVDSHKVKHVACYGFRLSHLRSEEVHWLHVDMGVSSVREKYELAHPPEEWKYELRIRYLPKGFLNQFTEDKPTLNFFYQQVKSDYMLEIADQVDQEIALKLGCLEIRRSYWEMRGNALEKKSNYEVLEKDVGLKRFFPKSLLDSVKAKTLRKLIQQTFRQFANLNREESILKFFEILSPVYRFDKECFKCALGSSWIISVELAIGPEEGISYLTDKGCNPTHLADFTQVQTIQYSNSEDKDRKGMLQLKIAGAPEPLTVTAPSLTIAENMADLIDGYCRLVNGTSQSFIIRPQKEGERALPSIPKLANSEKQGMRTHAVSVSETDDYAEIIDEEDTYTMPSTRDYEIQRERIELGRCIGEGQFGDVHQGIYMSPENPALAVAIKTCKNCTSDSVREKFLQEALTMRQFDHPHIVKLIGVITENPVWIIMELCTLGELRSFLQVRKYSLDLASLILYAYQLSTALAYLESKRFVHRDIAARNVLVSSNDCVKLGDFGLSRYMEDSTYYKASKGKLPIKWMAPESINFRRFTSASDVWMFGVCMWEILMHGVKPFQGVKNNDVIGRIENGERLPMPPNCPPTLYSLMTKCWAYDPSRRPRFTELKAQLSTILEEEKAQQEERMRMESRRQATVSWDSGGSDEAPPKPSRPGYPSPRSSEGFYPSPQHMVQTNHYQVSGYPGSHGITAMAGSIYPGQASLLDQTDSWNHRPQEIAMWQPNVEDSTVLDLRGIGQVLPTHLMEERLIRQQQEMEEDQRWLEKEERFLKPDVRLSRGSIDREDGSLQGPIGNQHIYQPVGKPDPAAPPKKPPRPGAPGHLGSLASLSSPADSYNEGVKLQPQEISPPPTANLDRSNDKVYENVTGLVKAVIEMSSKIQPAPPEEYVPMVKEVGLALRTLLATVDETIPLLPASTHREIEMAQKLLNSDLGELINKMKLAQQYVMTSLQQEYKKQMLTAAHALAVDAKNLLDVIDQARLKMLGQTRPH
Chain of UniProt A8CG34 (A8CG34 whole entry, looked up): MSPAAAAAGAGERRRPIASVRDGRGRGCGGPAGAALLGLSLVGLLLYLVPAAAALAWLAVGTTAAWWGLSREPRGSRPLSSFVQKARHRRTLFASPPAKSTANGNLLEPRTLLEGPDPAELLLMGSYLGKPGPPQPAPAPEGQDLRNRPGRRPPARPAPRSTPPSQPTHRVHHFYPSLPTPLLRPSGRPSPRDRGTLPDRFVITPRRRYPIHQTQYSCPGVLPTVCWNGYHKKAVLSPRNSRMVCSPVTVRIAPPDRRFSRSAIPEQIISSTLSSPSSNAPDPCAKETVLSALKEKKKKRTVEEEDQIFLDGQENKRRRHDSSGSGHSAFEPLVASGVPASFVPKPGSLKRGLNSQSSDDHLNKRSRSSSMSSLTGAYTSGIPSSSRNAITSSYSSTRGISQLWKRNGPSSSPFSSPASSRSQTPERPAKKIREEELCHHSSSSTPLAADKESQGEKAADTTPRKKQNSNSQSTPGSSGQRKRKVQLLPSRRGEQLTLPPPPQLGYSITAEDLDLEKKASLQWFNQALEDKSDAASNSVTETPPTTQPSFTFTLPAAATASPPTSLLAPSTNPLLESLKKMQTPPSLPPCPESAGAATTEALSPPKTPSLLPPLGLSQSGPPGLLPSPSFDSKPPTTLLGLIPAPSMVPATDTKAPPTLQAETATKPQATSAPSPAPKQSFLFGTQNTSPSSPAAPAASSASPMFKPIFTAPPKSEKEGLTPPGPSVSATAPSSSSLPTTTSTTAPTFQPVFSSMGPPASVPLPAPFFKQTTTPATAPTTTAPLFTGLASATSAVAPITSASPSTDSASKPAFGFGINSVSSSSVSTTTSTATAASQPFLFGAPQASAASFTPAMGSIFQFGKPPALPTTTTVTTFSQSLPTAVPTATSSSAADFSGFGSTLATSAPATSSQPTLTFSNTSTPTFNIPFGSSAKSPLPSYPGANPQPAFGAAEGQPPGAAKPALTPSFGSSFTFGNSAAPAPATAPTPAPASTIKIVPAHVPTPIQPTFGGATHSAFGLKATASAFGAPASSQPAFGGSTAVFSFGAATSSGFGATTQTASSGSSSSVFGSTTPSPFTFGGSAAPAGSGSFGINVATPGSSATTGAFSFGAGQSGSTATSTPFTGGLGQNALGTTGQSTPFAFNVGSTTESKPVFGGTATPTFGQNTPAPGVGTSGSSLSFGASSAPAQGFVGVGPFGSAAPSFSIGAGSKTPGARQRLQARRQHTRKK
Chain of UniProt O94880 (O94880 whole entry, looked up): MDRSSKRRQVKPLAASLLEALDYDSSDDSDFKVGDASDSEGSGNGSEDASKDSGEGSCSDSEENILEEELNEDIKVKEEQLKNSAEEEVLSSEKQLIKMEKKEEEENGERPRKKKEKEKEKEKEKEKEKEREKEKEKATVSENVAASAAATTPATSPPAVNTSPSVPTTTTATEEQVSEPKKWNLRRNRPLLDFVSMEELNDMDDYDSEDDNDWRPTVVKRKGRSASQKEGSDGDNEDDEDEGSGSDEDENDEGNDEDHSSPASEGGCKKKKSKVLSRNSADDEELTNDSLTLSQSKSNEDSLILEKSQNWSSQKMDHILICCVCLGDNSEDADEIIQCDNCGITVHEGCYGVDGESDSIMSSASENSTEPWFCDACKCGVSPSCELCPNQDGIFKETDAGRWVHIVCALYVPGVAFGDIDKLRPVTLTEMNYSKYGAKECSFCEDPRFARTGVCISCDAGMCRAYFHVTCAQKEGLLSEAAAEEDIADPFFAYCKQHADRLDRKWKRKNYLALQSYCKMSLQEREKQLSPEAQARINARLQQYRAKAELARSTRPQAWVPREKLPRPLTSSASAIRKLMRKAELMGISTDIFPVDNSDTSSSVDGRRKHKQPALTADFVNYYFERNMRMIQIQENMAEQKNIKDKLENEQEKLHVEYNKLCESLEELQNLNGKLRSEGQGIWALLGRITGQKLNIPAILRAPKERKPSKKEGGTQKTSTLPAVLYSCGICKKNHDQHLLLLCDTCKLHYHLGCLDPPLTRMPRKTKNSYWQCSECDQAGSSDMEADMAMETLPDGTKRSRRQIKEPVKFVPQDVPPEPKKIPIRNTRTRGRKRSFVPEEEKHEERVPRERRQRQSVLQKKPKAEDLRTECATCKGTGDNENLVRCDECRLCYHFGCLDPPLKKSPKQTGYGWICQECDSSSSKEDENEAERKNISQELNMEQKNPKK
Chain of UniProt P48736 (P48736 whole entry, looked up): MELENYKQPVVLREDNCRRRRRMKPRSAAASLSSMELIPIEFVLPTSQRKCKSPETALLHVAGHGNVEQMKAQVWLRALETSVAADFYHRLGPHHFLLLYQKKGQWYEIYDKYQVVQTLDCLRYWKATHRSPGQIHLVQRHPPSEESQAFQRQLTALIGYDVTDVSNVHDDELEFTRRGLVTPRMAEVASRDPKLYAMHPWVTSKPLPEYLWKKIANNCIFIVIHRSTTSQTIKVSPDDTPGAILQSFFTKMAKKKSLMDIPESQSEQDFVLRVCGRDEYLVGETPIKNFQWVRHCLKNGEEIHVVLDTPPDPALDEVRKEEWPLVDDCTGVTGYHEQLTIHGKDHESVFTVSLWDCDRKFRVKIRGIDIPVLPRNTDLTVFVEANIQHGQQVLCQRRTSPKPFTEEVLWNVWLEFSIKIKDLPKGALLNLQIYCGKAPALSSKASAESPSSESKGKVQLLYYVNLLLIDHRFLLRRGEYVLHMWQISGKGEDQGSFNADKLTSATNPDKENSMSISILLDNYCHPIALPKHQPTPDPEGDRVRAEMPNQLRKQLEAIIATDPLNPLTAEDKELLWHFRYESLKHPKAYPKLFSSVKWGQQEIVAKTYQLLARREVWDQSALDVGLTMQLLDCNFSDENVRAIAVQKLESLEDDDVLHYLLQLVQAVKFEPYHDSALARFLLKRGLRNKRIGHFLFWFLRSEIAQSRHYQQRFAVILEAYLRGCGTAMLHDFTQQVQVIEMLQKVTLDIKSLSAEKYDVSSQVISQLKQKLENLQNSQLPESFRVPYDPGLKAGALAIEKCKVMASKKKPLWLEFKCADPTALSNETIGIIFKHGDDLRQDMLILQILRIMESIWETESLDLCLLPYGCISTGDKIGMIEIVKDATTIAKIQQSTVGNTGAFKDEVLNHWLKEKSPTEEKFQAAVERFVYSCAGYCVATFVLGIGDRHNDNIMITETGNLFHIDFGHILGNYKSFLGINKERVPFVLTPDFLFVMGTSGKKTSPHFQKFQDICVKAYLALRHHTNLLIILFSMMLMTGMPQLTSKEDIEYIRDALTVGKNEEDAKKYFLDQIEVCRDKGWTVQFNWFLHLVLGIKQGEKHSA
Chain of UniProt Q9Y570 (Q9Y570 whole entry, looked up): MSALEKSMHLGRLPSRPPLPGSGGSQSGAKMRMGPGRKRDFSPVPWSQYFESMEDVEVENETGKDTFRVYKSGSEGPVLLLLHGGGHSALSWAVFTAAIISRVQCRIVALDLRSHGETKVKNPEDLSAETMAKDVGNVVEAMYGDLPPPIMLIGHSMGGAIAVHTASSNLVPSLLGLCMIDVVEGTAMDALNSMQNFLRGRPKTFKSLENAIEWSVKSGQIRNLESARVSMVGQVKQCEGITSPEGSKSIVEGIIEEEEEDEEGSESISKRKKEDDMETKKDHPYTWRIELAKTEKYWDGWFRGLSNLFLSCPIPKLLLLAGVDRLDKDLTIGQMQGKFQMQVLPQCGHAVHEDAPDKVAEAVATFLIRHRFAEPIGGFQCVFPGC

As for PIK3CG (UniProt P48736), the log2 fold change with erlotinib is 0.045; in [1], 0; in test [2], -0.011; in test [3], 0.045; in [4] it was -0.047; in test [5], -0.005. Moreover, the log2 fold change in test [6] is 0; in test [7], 0.003; in the test with IRAK-1-4 Inhibitor I, -0.011; with ibrutinib it was -0.017; in the test with ralimetinib it was 0.02; in test [8], -0.047. The log2 fold change in test [9] was -0.027; in test [10], -0.054; in test [11], -0.071; in [12], -0.025; in [13], 0.01.
For the target PHF14 (UniProt O94880), the log2 fold change in test [1] is 0.032; in test [3], -0.01; in test [14], -0.06; in test [4], -0.086; in [5], 0.045; in test [6] it was -0.423. Moreover, the log2 fold change in [7] was 0.432; with IRAK-1-4 Inhibitor I, 0.035; in the test with ibrutinib, -0.014; in test [15], 0.03; with ralimetinib it was -0.024; in test [8], -0.055. The log2 fold change was 0.454 (active) in test [10], -0.003 in test [11], -0.042 in test [13] and -0.128 in test [16].
For PPME1 (UniProt Q9Y570), the log2 fold change with erlotinib is 0.129; in test [2], 0.003; in test [14] it was -0.09; in [6], -0.025; in [7] it was -0.033; with ibrutinib, -0.038. Also, the log2 fold change in test [15] was -0.072; in [9], -0.238; in test [11] it was -0.018; in [16], -0.077.
On to POM121C (UniProt A8CG34), for which the log2 fold change is 0.001 with erlotinib; 0.027 in test [2]; 0.032 in [14]; -0.064 in [4]; -0.069 with IRAK-1-4 Inhibitor I; -0.167 with ibrutinib. Moreover, the log2 fold change is 0.008 in [15]; -0.127 with ralimetinib; 0.016 in test [8]; 0.028 in test [9]; -0.028 in [13]; 0.034 in test [16].
Consider PHGDH, A0A286YFE1, for which the log2 fold change in test [14] was -0.166; with ibrutinib, 0.032; in test [15], 0.084; in test [11], -0.458; in [16], 0.107.
Take PPIC (UniProt P45877): the log2 fold change was 0.049 in the test with erlotinib; -0.042 in test [1]; 0.119 in [2]; 0.025 in [3]; 0.265 in test [14]; -0.032 in test [4]. Moreover, the log2 fold change in test [5] is 0.036; with IRAK-1-4 Inhibitor I, 0.06; with ibrutinib, 0.278; with ralimetinib, -0.17; in [8], 0.057; in [9], -0.021. Also, the log2 fold change is -0.139 in test [10], 0.138 in test [11], 0.102 in test [12] and 0.05 in [13].
On to PFN3 (UniProt P60673), for which the log2 fold change in test [1] was -0.231; in test [3] it was -0.078; in test [5] it was -0.162; in [6] it was -0.041; in test [7] it was 0.155; in [15], 0.042. Moreover, the log2 fold change was -0.02 in [10], -0.03 in test [12] and -0.02 in test [16].
PTMA isoform 2 (UniProt P06454): the values for the log2 fold change (in test [14]; in the test with ibrutinib) were 0.015 and -0.053, respectively.
Turning to PECR (UniProt Q9BY49), the log2 fold change in test [6] was -0.004; in test [7], 0.056.
Regarding PDIA4, A0A499FI48, the results for the log2 fold change in test [11] and in test [12] were -0.017 and -0.066, respectively.
As for PREP (UniProt H0Y5Y0), the log2 fold change in test [15] was -0.051; in [16] it was 0.029.
As for NA (UniProt Q4G0T1), the log2 fold change is -0.178 with erlotinib; 0.348 (active) in test [2]; 0.017 in test [4]; 0.002 with IRAK-1-4 Inhibitor I; 0.016 with ralimetinib; -0.096 in test [8]. Also, the log2 fold change was -0.119 in [9], -0.061 in test [11], -0.158 in test [12] and -0.151 in test [13].
With PHOSPHO2 (UniProt C9JD35), the log2 fold change is 0.069 in test [6], -0.21 in test [7] and 0.09 in test [12].
In the case of PMS1 (UniProt P54277), the log2 fold change is -0.024 in the test with erlotinib; 0.012 in test [1]; 0.041 in [2]; -0.002 in test [3]; 0.106 in test [14]; 0.03 in test [4]. The log2 fold change was -0.094 in test [5]; -0.002 in [6]; 0.016 in [7]; -0.027 with IRAK-1-4 Inhibitor I; 0 with ibrutinib; -0.015 with ralimetinib. The log2 fold change in test [8] was -0.021; in test [9], 0.025; in test [10] it was -0.052; in [11], 0.022; in [12], -0.02; in [13], 0.009.
As to PTK2 isoform 2 (UniProt Q05397), the log2 fold change with erlotinib was 0.002; in test [2] it was 0.006; in [14], -0.114; in test [6] it was 0.193; in [7] it was -0.016; with ibrutinib, 0.173. The log2 fold change in test [15] was -0.047; in test [9], -0.002; in [11], -0.138; in [16], -0.053.

(Values after the supplement of paper PMC10849652.)
